The structures appear in SMILES notation. Several values for one entry are separate records, joined by “and”; a condition that tells them apart may be missing. Equal entries are not always repeated. Activity calls are given as the source filed them.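 Rule for the calls, unless noted: active = inhibition at or above 50% at 10 µM; inactive = inhibition below 50%.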

The first experiment is described as follows: blockers of RIG-like receptor reporter activation – cell-based, Sendai virus stimulus, luciferase, 10K MLSCN set, TLR/RLR signaling modifier project, primary screen (AID 602276).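 Note: firefly luciferase from ISG56 promoter only with Renilla not read in this screen; 0% = Sendai virus plus DMSO and 100% = medium plus DMSO without virus.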 The conditions noted are these: HEK293 RL24 IRF3 luciferase reporter, at 10 µM, hits give high values.
With `CN1Cc2c(N)cccc2C(c2ccccc2)C1` (stereo not given), the inhibition is 9.51% (inactive).

Turning to `Cc1cn([C@H]2C=C[C@@H](CO)O2)c(=O)[nH]c1=O`, the inhibition is 16.3% (inactive).

Regarding `COC(=O)c1ccc(N2C(=O)CC(N3CCN(C(=O)c4ccco4)CC3)C2=O)cc1` (stereo not given), the inhibition is 6.43% (inactive).

On to `C[C@H]1C[C@H]2[C@@H]3CCC4=CC(=O)C=C[C@]4(C)[C@@]3(Cl)[C@@H](O)C[C@]2(C)[C@@]1(O)C(=O)CO`, for which the inhibition is 8.02% (inactive).

`CCCC1O[C@@H]2C[C@H]3[C@@H]4CCC5=CC(=O)C=C[C@]5(C)[C@H]4[C@@H](O)C[C@]3(C)[C@]2(C(=O)CO)O1` (stereo not given in full): the inhibition is 0.287% (inactive).

Take `CNCCC(Oc1ccc(C(F)(F)F)cc1)c1ccccc1` (stereo not given): the inhibition was 21% (inactive).

Regarding `Clc1ccc(Cn2c(CN3CCCC3)nc3ccccc32)cc1`, the inhibition is 16.5% (inactive).

Turning to `CC(C)NCC(O)COc1ccc(CC(N)=O)cc1` (stereo not given), the inhibition was -12.5% (inactive).

For the compound `CC(C)C[C@H]1C(=O)N2CCC[C@H]2[C@]2(O)O[C@](NC(=O)[C@@H]3C=C4c5cccc6[nH]c(Br)c(c56)CC4N(C)C3)(C(C)C)C(=O)N12` (stereo not given in full), the inhibition was 7.85% (inactive).

Take `CCOC(=O)c1cc2c(=O)n3cccc(C)c3nc2n(CCc2ccccc2)c1=N`: the inhibition is 12% (inactive).

Turning to `CC(=O)OCC1=C(C(=O)O)N2C(=O)[C@@H](NC(=O)Cc3cccs3)[C@H]2SC1`, the inhibition is 10.9% (inactive).

As to `Cc1cccc(Nc2ccccc2C(=O)O)c1C`, the inhibition was 8.41% (inactive).

Take `CC(COc1ccccc1)N(CCCl)Cc1ccccc1` (stereo not given): the inhibition was 4.33% (inactive).

On to `Cc1cc(C)nc(NS(=O)(=O)c2ccc(N)cc2)n1`, for which the inhibition was 15.1% (inactive).

As for `COc1cc(C2C(C#N)=C(N)Oc3cc(N)ccc32)cc(OC)c1OC` (stereo not given), the inhibition was 46.4% (inactive).

On to `CN(C)CCCC1(c2ccc(F)cc2)OCc2cc(C#N)ccc21` (stereo not given), for which the inhibition was 1.82% (inactive).

In the case of `CCCc1cc(=O)[nH]c(=S)[nH]1`, the inhibition was 10.3% (inactive).

Take `CN(C)CCOC(C)(c1ccccc1)c1ccccn1` (stereo not given): the inhibition is 2.29% (inactive).

As for `CCCCNC(=O)NS(=O)(=O)c1ccc(C)cc1`, the inhibition was -6.27% (inactive).

As to `CC(=O)[C@@]1(O)CC[C@H]2[C@@H]3C[C@H](C)C4=CC(=O)C=C[C@]4(C)[C@@]3(F)[C@@H](O)C[C@@]21C`, the inhibition was 13.2% (inactive).

`O=C1NC(=O)C(c2ccccc2)(c2ccccc2)N1`: the inhibition is -7.98% (inactive).

On to `CC(C)(C)NC[C@H](O)COc1nsnc1N1CCOCC1`, for which the inhibition was 6.87% (inactive).

With `O=C(O)CCC(=O)Nc1ccc(S(=O)(=O)Nc2nccs2)cc1`, the inhibition is 21.6% (inactive).

Turning to `Cc1cc(C(C)(C)C)cc(C)c1CC1=NCCN1`, the inhibition is 2.07% (inactive).

Turning to `CN(C)CCCN1c2ccccc2Sc2ccccc21`, the inhibition was 6.01% (inactive).

For `Nc1ccc(C(=O)O)c(O)c1`, the inhibition was 5.21% (inactive) and 16.9% (inactive).

In the case of `CC(=O)[C@H]1CC[C@H]2[C@@H]3CCC4=CC(=O)CC[C@]4(C)[C@H]3CC[C@]12C`, the inhibition is 3.73% (inactive).

As for `O=c1n(CCCN2CCN(c3cccc(Cl)c3)CC2)nc2ccccn12`, the inhibition was 10.6% (inactive).

For the compound `Cn1c(=O)c2c(ncn2CC(O)CO)n(C)c1=O` (stereo not given), the inhibition was 12.6% (inactive).

As for `CC1(C)S[C@@H]2[C@H](NC(=O)Cc3ccccc3)C(=O)N2[C@H]1C(=O)O`, the inhibition is 20.3% (inactive).

With `CN(C)C(=O)Oc1ccc[n+](C)c1`, the inhibition was 6.65% (inactive).

As to `CCCOc1ccc2nc(NC(=O)OC)[nH]c2c1`, the inhibition was 25.2% (inactive).

With `OC(CCN1CCCCC1)(c1ccccc1)C1CCCCC1` (stereo not given), the inhibition was 0.614% (inactive).

For `O=c1c(O)c(-c2ccc(O)cc2O)oc2cc(O)cc(O)c12`, the inhibition is 11.8% (inactive).

On to `COC(=O)Nc1nc2ccc(C(=O)c3ccccc3)cc2[nH]1`, for which the inhibition was 17.6% (inactive).

`CCc1cccc2c3c([nH]c12)C(CC)(CC(=O)O)OCC3` (stereo not given): the inhibition is 10.1% (inactive).

Take `C[N+](C)(C)CCCCCCCCCC[N+](C)(C)C`: the inhibition was -7.67% (inactive).

As to `O=C(c1ccc(F)cc1)C1CCN(CCn2c(=O)[nH]c3ccccc3c2=O)CC1`, the inhibition is 0.811% (inactive).

For `CCN1CCN(C(=O)N[C@@H](C(=O)N[C@@H]2C(=O)N3[C@@H]2SC(C)(C)[C@@H]3C(=O)O)c2ccccc2)C(=O)C1=O`, the inhibition was 6.7% (inactive).

As for `Cc1ncc([N+](=O)[O-])n1CCO`, the inhibition is 8% (inactive).

A further experiment in a line: TLR3 IRF3 reporter activation blockers – cell-based, poly I:C stimulus, luciferase, 10K MLSCN set, primary screen (AID 602277;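 active = inhibition of the reporter signal at or above 50%; inactive = inhibition below 50%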). The note with it: HEK293-TLR3 RL24 IRF3 luciferase reporter, at 10 µM, hits give high values. (In general: A reporter such as luciferase makes a cellular process visible.)
For `CN1Cc2c(N)cccc2C(c2ccccc2)C1` (stereo not given), the inhibition was 22.5% (inactive).

Take `Cc1cn([C@H]2C=C[C@@H](CO)O2)c(=O)[nH]c1=O`: the inhibition was 37.9% (inactive).

For `COC(=O)c1ccc(N2C(=O)CC(N3CCN(C(=O)c4ccco4)CC3)C2=O)cc1` (stereo not given), the inhibition was 18.5% (inactive).

For `C[C@H]1C[C@H]2[C@@H]3CCC4=CC(=O)C=C[C@]4(C)[C@@]3(Cl)[C@@H](O)C[C@]2(C)[C@@]1(O)C(=O)CO`, the inhibition was 22.6% (inactive).

As to `CCCC1O[C@@H]2C[C@H]3[C@@H]4CCC5=CC(=O)C=C[C@]5(C)[C@H]4[C@@H](O)C[C@]3(C)[C@]2(C(=O)CO)O1` (stereo not given in full), the inhibition is 58.3% (active).

Take `CNCCC(Oc1ccc(C(F)(F)F)cc1)c1ccccc1` (stereo not given): the inhibition was 34.3% (inactive).

As to `Clc1ccc(Cn2c(CN3CCCC3)nc3ccccc32)cc1`, the inhibition was 28.2% (inactive).

With `CC(C)NCC(O)COc1ccc(CC(N)=O)cc1` (stereo not given), the inhibition is -8.56% (inactive).

With `CC(C)C[C@H]1C(=O)N2CCC[C@H]2[C@]2(O)O[C@](NC(=O)[C@@H]3C=C4c5cccc6[nH]c(Br)c(c56)CC4N(C)C3)(C(C)C)C(=O)N12` (stereo not given in full), the inhibition is 5.12% (inactive).

Consider `CCOC(=O)c1cc2c(=O)n3cccc(C)c3nc2n(CCc2ccccc2)c1=N`, for which the inhibition was 28.5% (inactive).

For `CC(=O)OCC1=C(C(=O)O)N2C(=O)[C@@H](NC(=O)Cc3cccs3)[C@H]2SC1`, the inhibition is 35.2% (inactive).

With `Cc1cccc(Nc2ccccc2C(=O)O)c1C`, the inhibition was 14% (inactive).

In the case of `CC(COc1ccccc1)N(CCCl)Cc1ccccc1` (stereo not given), the inhibition was 22.7% (inactive).

Consider `Cc1cc(C)nc(NS(=O)(=O)c2ccc(N)cc2)n1`, for which the inhibition was 26.9% (inactive).

`COc1cc(C2C(C#N)=C(N)Oc3cc(N)ccc32)cc(OC)c1OC` (stereo not given): the inhibition was 88.5% (active).

Regarding `CN(C)CCCC1(c2ccc(F)cc2)OCc2cc(C#N)ccc21` (stereo not given), the inhibition is 18.9% (inactive).

In the case of `CCCc1cc(=O)[nH]c(=S)[nH]1`, the inhibition is 30.1% (inactive).

As for `CN(C)CCOC(C)(c1ccccc1)c1ccccn1` (stereo not given), the inhibition is 19.2% (inactive).

As for `CCCCNC(=O)NS(=O)(=O)c1ccc(C)cc1`, the inhibition is 5.7% (inactive).

Take `CC(=O)[C@@]1(O)CC[C@H]2[C@@H]3C[C@H](C)C4=CC(=O)C=C[C@]4(C)[C@@]3(F)[C@@H](O)C[C@@]21C`: the inhibition was 38.7% (inactive).

For the compound `O=C1NC(=O)C(c2ccccc2)(c2ccccc2)N1`, the inhibition was -7.53% (inactive).

For the compound `CC(C)(C)NC[C@H](O)COc1nsnc1N1CCOCC1`, the inhibition was 46.4% (inactive).

Take `O=C(O)CCC(=O)Nc1ccc(S(=O)(=O)Nc2nccs2)cc1`: the inhibition is 37.7% (inactive).

On to `Cc1cc(C(C)(C)C)cc(C)c1CC1=NCCN1`, for which the inhibition was 45.9% (inactive).

For `CN(C)CCCN1c2ccccc2Sc2ccccc21`, the inhibition is 34.6% (inactive).

Consider `Nc1ccc(C(=O)O)c(O)c1`, for which the inhibition was 9.44% (inactive) and 29.7% (inactive).

With `CC(=O)[C@H]1CC[C@H]2[C@@H]3CCC4=CC(=O)CC[C@]4(C)[C@H]3CC[C@]12C`, the inhibition is 31.6% (inactive).

Regarding `O=c1n(CCCN2CCN(c3cccc(Cl)c3)CC2)nc2ccccn12`, the inhibition is 31.8% (inactive).

Regarding `Cn1c(=O)c2c(ncn2CC(O)CO)n(C)c1=O` (stereo not given), the inhibition is 29.1% (inactive).

On to `CC1(C)S[C@@H]2[C@H](NC(=O)Cc3ccccc3)C(=O)N2[C@H]1C(=O)O`, for which the inhibition is 37.6% (inactive).

As to `CN(C)C(=O)Oc1ccc[n+](C)c1`, the inhibition was 26.9% (inactive).

With `CCCOc1ccc2nc(NC(=O)OC)[nH]c2c1`, the inhibition is 74.2% (active).

On to `OC(CCN1CCCCC1)(c1ccccc1)C1CCCCC1` (stereo not given), for which the inhibition was -5.26% (inactive).

Consider `O=c1c(O)c(-c2ccc(O)cc2O)oc2cc(O)cc(O)c12`, for which the inhibition was 29.6% (inactive).

As to `COC(=O)Nc1nc2ccc(C(=O)c3ccccc3)cc2[nH]1`, the inhibition was 46.8% (inactive).

In the case of `CCc1cccc2c3c([nH]c12)C(CC)(CC(=O)O)OCC3` (stereo not given), the inhibition was 33.6% (inactive).

With `C[N+](C)(C)CCCCCCCCCC[N+](C)(C)C`, the inhibition is 7.68% (inactive).

For `O=C(c1ccc(F)cc1)C1CCN(CCn2c(=O)[nH]c3ccccc3c2=O)CC1`, the inhibition is 31.8% (inactive).

For the compound `CCN1CCN(C(=O)N[C@@H](C(=O)N[C@@H]2C(=O)N3[C@@H]2SC(C)(C)[C@@H]3C(=O)O)c2ccccc2)C(=O)C1=O`, the inhibition was 14.4% (inactive).

Regarding `Cc1ncc([N+](=O)[O-])n1CCO`, the inhibition is 25.4% (inactive).

A word on the inhibition: it is the relative decrease from the control value, in per cent.

The values are drawn from PubChem BioAssay.
